# Reference: PubChem BioAssay (Tox21)
# Several values for one entry are separate records, joined by “and”; a condition that tells them apart may be missing. Equal entries are not always repeated. Results filed as inconclusive are left out. Where a call stands in place of a potency, no number is given. Where a structure was tested more than once in an assay, its records may differ in their call. Activity calls are given as the source filed them. Unless noted, the call rests on the fitted dose curve; in most records, active means well fitted curve in the direction sought with a large enough effect in the repeat runs; inconclusive means weak or mixed curves; inactive means no such curve, though single readings can be large; an effect the other way counts as inactive or inconclusive.
# Tests used:
# [1] = qHTS assay to identify small molecule agonists of the estrogen receptor alpha (ER-alpha) signaling pathway in the presence of an antagonist - cell viability counter screen (AID 1259386);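 further: cells exposed to compounds for 22 h at 37 °C before the viability read; nearly all actives have a fitted effect of over 30% in size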; further: potency means the concentration at half of the fitted maximal effect
# In short: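 Cell viability in VM7Luc4E2 cells (endogenous full-length ER-alpha) measured by CellTiter-Fluor fluorescence in the same wells as the luciferase screen. Cells pre-cultured 5 days in charcoal-stripped serum, then treated 22 h with compounds at 15 concentrations plus 10.0nM ICI-182,780.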
# [2] = biological target: Progesterone receptor (Homo sapiens) (UniProt P06401); test: qHTS assay to identify small molecule agonists of the progesterone receptor (PR) signaling pathway (AID 1346784; calls by dose curve; further: nearly all actives have a fitted effect of over 30% in size)
# Chain of Progesterone receptor (Homo sapiens) (P06401 whole entry, looked up): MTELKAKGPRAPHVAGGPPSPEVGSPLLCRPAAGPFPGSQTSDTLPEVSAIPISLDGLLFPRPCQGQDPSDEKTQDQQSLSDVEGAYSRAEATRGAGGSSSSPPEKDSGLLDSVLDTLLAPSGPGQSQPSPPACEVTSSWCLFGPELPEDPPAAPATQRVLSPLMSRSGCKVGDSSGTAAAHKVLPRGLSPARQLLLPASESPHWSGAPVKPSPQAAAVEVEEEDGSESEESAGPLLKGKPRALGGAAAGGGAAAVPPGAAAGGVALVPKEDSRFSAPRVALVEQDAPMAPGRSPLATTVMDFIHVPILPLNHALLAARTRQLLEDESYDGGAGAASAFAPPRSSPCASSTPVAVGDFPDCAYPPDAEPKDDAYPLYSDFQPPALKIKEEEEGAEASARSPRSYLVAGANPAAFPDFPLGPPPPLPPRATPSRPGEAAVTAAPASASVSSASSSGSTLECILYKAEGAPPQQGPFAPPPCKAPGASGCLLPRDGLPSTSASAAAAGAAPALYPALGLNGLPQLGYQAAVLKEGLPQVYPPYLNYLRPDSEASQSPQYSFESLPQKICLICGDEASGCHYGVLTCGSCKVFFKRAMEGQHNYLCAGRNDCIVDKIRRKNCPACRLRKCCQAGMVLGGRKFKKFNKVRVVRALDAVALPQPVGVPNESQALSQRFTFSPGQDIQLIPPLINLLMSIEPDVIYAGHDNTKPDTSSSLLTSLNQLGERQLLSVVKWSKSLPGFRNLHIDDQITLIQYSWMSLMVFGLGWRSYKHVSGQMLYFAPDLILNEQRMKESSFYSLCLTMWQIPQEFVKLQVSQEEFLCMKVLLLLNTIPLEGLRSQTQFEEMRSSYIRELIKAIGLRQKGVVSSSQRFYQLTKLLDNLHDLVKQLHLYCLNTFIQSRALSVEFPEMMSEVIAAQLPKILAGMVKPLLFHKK
# In short: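 HEK 293T PR-UAS-bla reporter cells, 2% charcoal-stripped FBS; 6 hr settle at 37C/5% CO2, compound (DMSO) 16 hr, LiveBLAzer B/G FRET substrate 2 hr RT, fluorescence intensity read.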
# [3] = biological target: Progesterone receptor (Homo sapiens) (UniProt P06401); test: qHTS assay to identify small molecule antagonists of the progesterone receptor (PR) signaling pathway (AID 1346795; active means well fitted inhibition curve with a large enough effect in the signal ratio in the repeat runs, not every such curve was filed as active; the % refers to the signal ratio; further: potency means the concentration at half of the fitted maximal effect)
# In short: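 Beta-lactamase reporter, HEK293T PR-UAS-bla line; 2% charcoal-stripped FBS; 6 hr pre-incubation, 37C/5% CO2. Compound + R5020 1 nM final, 16 hr. LiveBLAzer B/G FRET substrate, 2 hr RT; fluorescence intensity read.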
# [4] = qHTS assay to identify small molecule antagonists of the progesterone receptor (PR) signaling pathway - cell viability counter screen (AID 1346798); further: nearly all actives have a fitted effect of over 50% in size; further: potency means the concentration at half of the fitted maximal effect
# In short: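 Luminescence readout (CellTiter-Glo, 30 min, RT) of viability in PR-UAS-bla HEK293T cells exposed to compound and R5020 agonist for 16 hr at 37C, 5% CO2; run in the same wells as the beta-lactamase reporter read.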
# [5] = qHTS assay to identify small molecule agonists of the progesterone receptor (PR) signaling pathway - cell viability counter screen (AID 1346799; calls by dose curve; further: nearly all actives have a fitted effect of over 45% in size; further: potency means the concentration at half of the fitted maximal effect)
# In short: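 HEK293T PR-UAS-bla, 3,000 cells/well, 2% charcoal-stripped FBS; 6 h settle, compound 16 h at 37C/5% CO2; LiveBLAzer 2 h RT, then CellTiter-Glo 30 min RT, luminescence read.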
# [6] = qHTS assay to identify small molecule antagonists of the TGF-beta/Smad signaling pathway - cell viability counter screen (AID 1346824); further: nearly all actives have a fitted effect of over 50% in size
# In short: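 SBE-bla HEK 293T cells, incubated overnight, then compound plus 0.25 ng/mL TGF-beta1 (stock added) for 5 hr at 37 C. Viability was read in the same wells by CellTiter-Glo luminescence after 30 min at room temperature.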
# [7] = qHTS assay to identify small molecule agonists of the TGF-beta/Smad signaling pathway - cell viability counter screen (AID 1346829); further: top concentration of the series differs between compounds; nearly all actives have a fitted effect of over 45% in size
# In short: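 In parallel with the Smad reporter read, viability of HEK 293T cells stably carrying SBE-bla is quantified by ATP luminescence following 5 hr compound treatment.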
# [8] = qHTS assay to identify small molecule agonists of the TGF-beta/Smad signaling pathway (AID 1346859; active means well fitted activation curve with a large enough effect in the signal ratio in the repeat runs, not every such curve was filed as active; the % refers to the signal ratio; further: series mostly up to about 77 µM)
# In short: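 Read-out: fluorescence at 460 and 530 nm (405 nm excitation) after a 2 hr room-temperature incubation with beta-lactamase FRET substrate. SBE-bla HEK 293T cells had been treated with test compounds for 5 hr at 37 C.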
# [9] = biological target: Thyrotropin-releasing hormone receptor (Homo sapiens) (UniProt P34981); test: qHTS assay to identify small molecule antagonists of the thyrotropin-releasing hormone receptor (TRHR) signaling pathway (AID 1346877; active means well fitted inhibition curve with a large enough effect in the repeat runs, not every such curve was filed as active; further: series mostly up to about 51 µM)
# Chain of Thyrotropin-releasing hormone receptor (Homo sapiens) (P34981 whole entry, looked up): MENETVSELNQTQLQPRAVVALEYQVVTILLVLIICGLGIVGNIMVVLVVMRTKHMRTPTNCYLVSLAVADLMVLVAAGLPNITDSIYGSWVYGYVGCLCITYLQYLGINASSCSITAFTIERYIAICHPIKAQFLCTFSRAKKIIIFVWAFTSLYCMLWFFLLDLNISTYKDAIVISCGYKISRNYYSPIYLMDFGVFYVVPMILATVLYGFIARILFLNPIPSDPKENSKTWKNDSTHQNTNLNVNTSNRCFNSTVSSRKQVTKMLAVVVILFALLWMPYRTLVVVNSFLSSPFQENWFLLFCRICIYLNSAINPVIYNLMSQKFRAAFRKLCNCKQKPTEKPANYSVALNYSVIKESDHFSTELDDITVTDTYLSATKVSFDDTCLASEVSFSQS
# In short: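 TRHR-expressing HEK293 cells loaded with calcium dye for 2 h at 37 C; compounds pre-incubated 5 min at room temperature before TRH challenge at 1 nM final. Intracellular calcium fluorescence read kinetically for 3 min; 15 concentrations in triplicate.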
# [10] = biological target: Thyrotropin-releasing hormone receptor (Homo sapiens) (UniProt P34981); test: qHTS assay to identify small molecule agonists of the thyrotropin-releasing hormone receptor (TRHR) signaling pathway (AID 1346891; calls by dose curve; further: series mostly up to about 58 µM)
# In short: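 HEK293/TRHR cells, 1500 per well, 18 h 37 °C; Ca dye 2 h 37 °C; pin-tool compound addition (agonist mode); kinetic fluorescence 3 min, 1 s reads; 15 concentrations, triplicate.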
# [11] = Human pregnane X receptor (PXR) small molecule agonists, qHTS cell viability counter screen (AID 1346977); further: nearly all actives have a fitted effect of over 50% in size; further: potency means the concentration at half of the fitted maximal effect
# In short: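 Fluorescence read-out (CellTiter-Fluor) of viability in PXR-Luc HepG2 cells, multiplexed with the luciferase agonist read. Compounds in DMSO added after 5hr plating; 24hr total exposure at 37C, 5% CO2.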
# [12] = Caspase-3/7 induction in HepG2 cells by small molecules, qHTS assay (AID 1346978); further: nearly all actives have a fitted effect of over 15% in size
# In short: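 Wild-type HepG2 cells, 2,000/well, settled 5 hr at 37 C and 5% CO2, then compound-treated for 17 hr; caspase-3/7 activity read by luminescent Caspase-Glo 3/7 after 30 min at room temperature.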
# [13] = Caspase-3/7 induction in CHO-K1 cells by small molecules, qHTS cell viability counter screen (AID 1346979); further: nearly all actives have a fitted effect of over 35% in size; further: potency means the concentration at half of the fitted maximal effect
# In short: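 CHO-K1 wt, 1,500 cells/well; 5hr pre-incubation 37C/5% CO2; compound pin transfer (DMSO); 16hr exposure; CellTiter-Fluor added, 1hr, fluorescence read.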
# [14] = Caspase-3/7 induction in CHO-K1 cells by small molecules, qHTS assay (AID 1346980); further: nearly all actives have a fitted effect of over 15% in size
# In short: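 Wild-type CHO-K1 cells exposed to compounds for 17hr at 37 C, 5% CO2. Caspase-3/7 activity then measured by Caspase-Glo 3/7 luminescence after 30min at room temperature.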
# [15] = Caspase-3/7 induction in HepG2 cells by small molecules, qHTS cell viability counter screen (AID 1346981); further: nearly all actives have a fitted effect of over 30% in size; further: potency means the concentration at half of the fitted maximal effect
# In short: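 Wild-type HepG2 cells, 2,000/well, settled 5 hr at 37 C, 5% CO2 before compound addition. Viability read by CellTiter-Fluor fluorescence, reagent added after 16 hr compound exposure, then 1 hr at 37C, in the same wells as the caspase read.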
# [16] = biological target: Nuclear receptor subfamily 1 group I member 2 (Homo sapiens) (UniProt O75469); test: Human pregnane X receptor (PXR) small molecule agonists, qHTS assay (AID 1346982); further: nearly all actives have a fitted effect of over 35% in size; further: potency means the concentration at half of the fitted maximal effect
# Chain of Nuclear receptor subfamily 1 group I member 2 (Homo sapiens) (O75469 whole entry, looked up): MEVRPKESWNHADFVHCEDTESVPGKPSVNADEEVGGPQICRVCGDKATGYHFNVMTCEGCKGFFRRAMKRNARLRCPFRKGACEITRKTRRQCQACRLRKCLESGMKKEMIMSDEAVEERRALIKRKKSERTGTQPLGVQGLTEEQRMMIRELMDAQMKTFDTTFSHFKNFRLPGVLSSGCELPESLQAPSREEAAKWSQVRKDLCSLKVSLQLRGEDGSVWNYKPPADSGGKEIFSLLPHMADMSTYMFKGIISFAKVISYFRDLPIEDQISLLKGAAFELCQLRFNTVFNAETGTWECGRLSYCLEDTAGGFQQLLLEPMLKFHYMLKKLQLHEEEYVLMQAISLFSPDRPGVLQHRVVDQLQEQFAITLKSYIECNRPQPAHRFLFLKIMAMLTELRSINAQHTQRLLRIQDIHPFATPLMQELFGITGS
# In short: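 PXR-Luc HepG2 reporter cells (CYP3A4-driven luciferase) in 5% charcoal-stripped FBS medium, plated 5 h before compound addition, then treated 24 h at 37C. Luciferase read by ONE-Glo luminescence after 30 min at room temperature.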
# [17] = biological target: Nuclear receptor subfamily 1 group I member 2 (Rattus norvegicus) (UniProt Q9R1A7); test: Rat pregnane X receptor (rPXR) activation by small molecules, qHTS assay (AID 1346983); conditions: rPXR luciferase reporter cells, One-Glo luminescence, 24 h; stronger effect = higher value; further: nearly all actives have a fitted effect of over 20% in size
# Chain of Nuclear receptor subfamily 1 group I member 2 (Rattus norvegicus) (Q9R1A7 whole entry, looked up): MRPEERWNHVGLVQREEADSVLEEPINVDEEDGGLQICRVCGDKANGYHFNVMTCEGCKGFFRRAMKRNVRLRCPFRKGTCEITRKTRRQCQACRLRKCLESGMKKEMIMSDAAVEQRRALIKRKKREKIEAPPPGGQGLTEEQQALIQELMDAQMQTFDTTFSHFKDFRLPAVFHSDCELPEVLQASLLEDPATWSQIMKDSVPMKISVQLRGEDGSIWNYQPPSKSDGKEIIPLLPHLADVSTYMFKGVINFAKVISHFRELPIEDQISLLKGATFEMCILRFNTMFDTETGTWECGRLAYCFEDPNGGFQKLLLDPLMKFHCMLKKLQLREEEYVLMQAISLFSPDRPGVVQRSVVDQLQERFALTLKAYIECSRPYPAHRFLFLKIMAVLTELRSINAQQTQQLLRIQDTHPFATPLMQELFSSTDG
# In short: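 Cell-based rPXR activation assay: rPXR cells, 2,000 per well, rested 5hr at 37 C, then exposed to compounds in DMSO for 24 hr at 37 C. Luciferase activity read by One-Glo luminescence after 30 min at room temperature.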
# [18] = biological target: Nuclear receptor subfamily 1 group I member 2 (Homo sapiens) (UniProt O75469); test: CYP3A4 induction through human pregnane X receptor (PXR) by small molecules, qHTS assay (AID 1346984); further: nearly all actives have a fitted effect of over 40% in size
# In short: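 DPX-2 HepG2 cells carrying a PXR response element and CYP3A4-promoter luciferase construct, treated with compounds 24 hr at 37C. Then P450-Glo CYP3A4 Luciferin-IPA substrate (3uM final) for 3 hr at 37C, One-Glo added, luminescence read.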
# [19] = biological target: Nuclear receptor subfamily 1 group I member 2 (Homo sapiens) (UniProt O75469); test: Human pregnane X receptor (PXR) activation by small molecules, qHTS assay (AID 1346985); further: nearly all actives have a fitted effect of over 40% in size
# In short: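 DPX-2 cells (HepG2 co-transfected with a PXR response element and a CYP3A4-promoter luciferase construct) were seeded at 2,000 per well, rested 5 hr at 37C, then exposed to DMSO-dissolved compounds for 24 hr. Activation was read as luciferase luminescence.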
# [20] = biological target: Acetylcholinesterase (Homo sapiens) (UniProt P22303); test: Acetylcholinesterase (AChE) small molecule antagonists: colormetric cell-based qHTS assay (AID 1347395; calls by dose curve; further: nearly all actives have a fitted effect of over 30% in size; further: potency means the concentration at half of the fitted maximal effect)
# Chain of Acetylcholinesterase (Homo sapiens) (P22303 whole entry, looked up): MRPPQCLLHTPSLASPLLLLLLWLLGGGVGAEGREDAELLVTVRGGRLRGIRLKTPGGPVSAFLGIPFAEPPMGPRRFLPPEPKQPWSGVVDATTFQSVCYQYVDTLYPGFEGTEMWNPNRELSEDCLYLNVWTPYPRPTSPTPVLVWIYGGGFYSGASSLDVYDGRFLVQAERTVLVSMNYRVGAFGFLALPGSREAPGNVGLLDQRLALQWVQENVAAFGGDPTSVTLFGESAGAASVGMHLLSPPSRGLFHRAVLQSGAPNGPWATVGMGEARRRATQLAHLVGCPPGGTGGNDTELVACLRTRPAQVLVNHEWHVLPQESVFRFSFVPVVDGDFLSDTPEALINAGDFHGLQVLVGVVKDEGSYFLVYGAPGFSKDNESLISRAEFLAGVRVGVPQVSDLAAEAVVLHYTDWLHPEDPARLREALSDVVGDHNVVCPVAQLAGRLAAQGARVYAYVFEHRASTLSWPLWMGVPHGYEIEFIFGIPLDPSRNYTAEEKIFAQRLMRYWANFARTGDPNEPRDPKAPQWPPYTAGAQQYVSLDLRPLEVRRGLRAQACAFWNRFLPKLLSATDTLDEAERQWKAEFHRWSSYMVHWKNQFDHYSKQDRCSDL
# In short: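 SH-SY5Y cells; cpd 30 min 37 C; + DTNB/acetylthiocholine, 90 min 37 C; colorimetric thiocholine read; qHTS.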
Compound,Potency [1],Potency [2],Potency [3],Potency [4],Potency [5],Potency [6],Potency [7],Potency [8],Potency [9],outcome [10],Potency [11],Potency [12],Potency [13],Potency [14],Potency [15],Potency [16],max activation [17],Potency [18],outcome [19],Potency [20]
CCNCC,inactive,inactive,inactive,inactive,inactive,inactive,inactive,inactive,inactive,inactive,inactive,inactive,inactive,inactive,inactive,inactive,–,–,–,–
COP(=S)(OC)Oc1ccc(Sc2ccc(OP(=S)(OC)OC)cc2)cc1,inactive,inactive,54.5 µM (active) and inactive,inactive,inactive,inactive,inactive,inactive,inactive,inactive,inactive,inactive,inactive,inactive,inactive,24.3 µM (active) and inactive,1.76% (inactive),inactive,inactive,inactive
CC[n+]1c(-c2ccccc2)c2cc(N)ccc2c2ccc(N)cc21,48.3 µM (active) and 26.6 µM (active),inactive,38.4 µM (active),5.31 µM (active),3.76 µM (active),inactive,inactive,inactive,inactive,inactive,27.2 µM (active),inactive,60.8 µM (active) and 29.8 µM (active),inactive,38.4 µM (active) and 23.7 µM (active),inactive,-4.94% (inactive) and -4.01% (inactive),inactive,inactive,31.6 µM (active) and 19.5 µM (active)
c1ccc(C2CO2)cc1 (stereo not given),inactive,inactive,inactive,inactive,inactive,inactive,inactive,inactive,inactive,inactive,inactive,inactive,inactive,inactive,inactive,inactive,–,–,–,inactive
S=c1[nH]c2ccccc2[nH]1,inactive,inactive,30.7 µM (active),24.4 µM (active),inactive,inactive,inactive,inactive,inactive,inactive,50.1 µM (active) and inactive,inactive,13.7 µM (active) and inactive,inactive,inactive,68.7 µM (active),–,–,–,inactive
C[N+](C)(C)CC(=O)O,inactive,inactive,inactive,inactive,inactive,inactive,inactive,inactive,–,–,inactive,inactive,inactive,inactive,inactive,inactive,-1.07% (inactive),inactive,inactive,inactive
NN=C(N)N,inactive,inactive,inactive,inactive,inactive,inactive,inactive,inactive,–,–,inactive,inactive,inactive,inactive,inactive,inactive,-0.866% (inactive),inactive,inactive,–
